Data on 1 sequence can be found in PMC7862700, “An all-to-all approach to the identification of sequence-specific readers for epigenetic DNA modifications on cytosine”.

Holding throughout (experiment): DAPPL (digital affinity profiling via proximity ligation, sequencing); 10 mM Tris-HCl pH 7.5, 50 mM NaCl, 1 mM DTT, 4% glycerol, room temperature, 30 min; GST-TFs on glutathione beads, 16-mer random dsDNA library, 0.1% formaldehyde crosslink after washing; high values mean tight binding
Details in all cases: protein: recombinant; tags: N-terminal GST; dsDNA, one strand shown

One assay addresses T1, FLI1 (Homo sapiens, UniProt Q01543 1-452).
T1 sequence: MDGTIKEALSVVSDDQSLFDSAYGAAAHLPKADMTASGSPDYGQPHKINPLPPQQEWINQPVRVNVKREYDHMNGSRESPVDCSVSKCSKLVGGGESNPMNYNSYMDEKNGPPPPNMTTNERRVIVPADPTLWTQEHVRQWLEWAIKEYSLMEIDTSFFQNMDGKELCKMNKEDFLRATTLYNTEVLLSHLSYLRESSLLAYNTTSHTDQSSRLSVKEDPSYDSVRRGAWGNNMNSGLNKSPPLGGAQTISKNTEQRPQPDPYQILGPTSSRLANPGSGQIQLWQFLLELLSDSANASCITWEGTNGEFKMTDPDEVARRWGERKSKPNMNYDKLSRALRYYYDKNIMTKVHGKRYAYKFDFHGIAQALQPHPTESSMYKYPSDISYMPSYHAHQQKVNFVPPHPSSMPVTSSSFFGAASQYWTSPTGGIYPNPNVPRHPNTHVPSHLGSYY
The method, boiled down: (§1)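 Each value of binding signal is a hexamer's read frequency for a factor divided by the same hexamer's frequency in the tag-only sample. Barcoded, bead-captured GST fusions of human transcription factors made in yeast were pooled with that sample and incubated with 200 nmole of a random double-stranded 16-mer DNA library in Tris/NaCl/DTT/glycerol buffer at room temperature for 30 min. Washing, 0.1% formaldehyde crosslinking, proximity ligation, PCR and Illumina NextSeq500 sequencing followed.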

The next assay has as its target T2, ELK1 (Homo sapiens, UniProt P19419 1-428).
T2 sequence: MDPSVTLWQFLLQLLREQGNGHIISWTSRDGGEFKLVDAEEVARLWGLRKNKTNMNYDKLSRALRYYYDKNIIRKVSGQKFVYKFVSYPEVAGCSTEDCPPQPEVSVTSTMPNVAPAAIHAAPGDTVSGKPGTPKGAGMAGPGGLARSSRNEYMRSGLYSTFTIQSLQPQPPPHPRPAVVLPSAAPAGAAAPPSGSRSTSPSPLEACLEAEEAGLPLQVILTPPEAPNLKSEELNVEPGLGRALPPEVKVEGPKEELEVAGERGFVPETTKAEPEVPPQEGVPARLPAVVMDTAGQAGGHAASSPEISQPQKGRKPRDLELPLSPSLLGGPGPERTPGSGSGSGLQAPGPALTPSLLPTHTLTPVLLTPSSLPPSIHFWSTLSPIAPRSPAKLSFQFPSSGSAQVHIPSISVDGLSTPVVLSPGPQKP
In short, it runs like this: as §1

The target in another assay is T3, GABPA (Homo sapiens, UniProt Q06546 1-454).
T3 sequence: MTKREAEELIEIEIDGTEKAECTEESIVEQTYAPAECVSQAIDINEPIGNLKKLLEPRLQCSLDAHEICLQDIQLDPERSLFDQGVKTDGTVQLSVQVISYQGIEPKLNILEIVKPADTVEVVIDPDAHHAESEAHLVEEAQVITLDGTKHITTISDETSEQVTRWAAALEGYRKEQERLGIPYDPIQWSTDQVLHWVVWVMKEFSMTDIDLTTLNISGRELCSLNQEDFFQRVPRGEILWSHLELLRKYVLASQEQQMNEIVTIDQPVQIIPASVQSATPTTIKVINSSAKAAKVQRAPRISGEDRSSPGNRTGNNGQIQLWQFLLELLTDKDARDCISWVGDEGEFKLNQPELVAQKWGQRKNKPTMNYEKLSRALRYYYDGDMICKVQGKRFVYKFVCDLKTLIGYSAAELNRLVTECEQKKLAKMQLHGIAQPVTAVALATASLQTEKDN
The method, boiled down: as §1

The next assay deals with T4, ERG (Homo sapiens, UniProt P11308 1-479).
T4 sequence: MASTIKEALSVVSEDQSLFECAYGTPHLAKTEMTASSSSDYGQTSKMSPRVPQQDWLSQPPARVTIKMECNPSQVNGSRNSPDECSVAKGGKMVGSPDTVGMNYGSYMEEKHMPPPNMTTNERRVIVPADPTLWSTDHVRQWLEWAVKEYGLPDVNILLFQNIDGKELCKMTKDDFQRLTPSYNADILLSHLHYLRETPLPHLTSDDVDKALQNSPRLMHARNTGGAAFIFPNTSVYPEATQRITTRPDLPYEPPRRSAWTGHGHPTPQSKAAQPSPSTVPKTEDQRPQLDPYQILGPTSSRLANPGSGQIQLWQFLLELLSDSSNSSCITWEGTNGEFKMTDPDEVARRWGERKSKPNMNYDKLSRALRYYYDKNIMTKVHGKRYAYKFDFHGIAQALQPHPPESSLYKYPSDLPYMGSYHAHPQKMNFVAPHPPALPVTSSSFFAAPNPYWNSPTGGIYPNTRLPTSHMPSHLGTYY
In short, it runs like this: as §1

The target of a further assay is ELF1 (Homo sapiens, UniProt P32519 1-619). The method, boiled down: as §1
Chain of ELF1 (P32519 whole entry): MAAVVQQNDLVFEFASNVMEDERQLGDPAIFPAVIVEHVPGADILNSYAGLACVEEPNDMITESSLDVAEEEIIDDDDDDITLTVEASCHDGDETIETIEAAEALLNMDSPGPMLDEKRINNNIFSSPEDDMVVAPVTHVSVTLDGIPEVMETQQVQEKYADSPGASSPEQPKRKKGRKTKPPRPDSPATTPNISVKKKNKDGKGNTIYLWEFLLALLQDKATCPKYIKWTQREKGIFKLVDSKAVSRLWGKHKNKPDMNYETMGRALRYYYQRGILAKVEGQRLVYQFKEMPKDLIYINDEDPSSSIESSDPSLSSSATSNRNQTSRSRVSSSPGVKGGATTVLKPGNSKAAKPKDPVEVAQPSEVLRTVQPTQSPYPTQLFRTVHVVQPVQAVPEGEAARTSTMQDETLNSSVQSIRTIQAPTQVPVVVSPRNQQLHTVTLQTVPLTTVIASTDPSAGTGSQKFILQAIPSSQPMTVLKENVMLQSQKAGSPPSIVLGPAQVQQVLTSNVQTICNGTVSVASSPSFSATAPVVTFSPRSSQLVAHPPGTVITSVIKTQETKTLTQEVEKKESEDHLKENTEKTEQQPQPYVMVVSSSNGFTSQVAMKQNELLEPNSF
The target of the next assay is T5, EHF (Homo sapiens, UniProt Q9NZC4 1-300).
T5 sequence: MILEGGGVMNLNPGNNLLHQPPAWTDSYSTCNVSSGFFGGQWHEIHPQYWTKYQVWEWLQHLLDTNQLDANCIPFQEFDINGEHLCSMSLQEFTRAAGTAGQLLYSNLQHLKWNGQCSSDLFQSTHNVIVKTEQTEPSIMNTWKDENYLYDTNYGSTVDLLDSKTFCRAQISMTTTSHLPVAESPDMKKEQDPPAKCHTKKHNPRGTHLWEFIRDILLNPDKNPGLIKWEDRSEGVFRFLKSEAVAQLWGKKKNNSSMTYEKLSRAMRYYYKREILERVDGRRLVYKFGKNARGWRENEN
The method, boiled down: as §1

Another assay has as its target SPI1 (Homo sapiens, UniProt P17947 1-270). The method, boiled down: as §1
The next assay deals with SPIB (Homo sapiens, UniProt Q01892 1-262). In short, it runs like this:
as §1

Another assay deals with T6, ELK3 (Homo sapiens, UniProt P41970 1-407).
T6 sequence: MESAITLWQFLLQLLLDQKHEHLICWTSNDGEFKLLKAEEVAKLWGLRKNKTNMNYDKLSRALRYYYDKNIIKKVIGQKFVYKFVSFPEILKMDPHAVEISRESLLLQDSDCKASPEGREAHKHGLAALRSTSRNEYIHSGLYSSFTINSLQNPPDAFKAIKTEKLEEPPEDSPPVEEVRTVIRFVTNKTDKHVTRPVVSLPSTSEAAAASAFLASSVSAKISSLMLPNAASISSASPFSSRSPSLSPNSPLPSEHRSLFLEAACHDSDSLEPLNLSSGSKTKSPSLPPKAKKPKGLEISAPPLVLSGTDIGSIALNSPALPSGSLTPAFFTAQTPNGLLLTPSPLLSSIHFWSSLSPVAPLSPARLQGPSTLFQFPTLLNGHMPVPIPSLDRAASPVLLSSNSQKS
In short, it runs like this: as §1

The next assay deals with T7, FEV (Homo sapiens, UniProt Q99581 1-238).
T7 sequence: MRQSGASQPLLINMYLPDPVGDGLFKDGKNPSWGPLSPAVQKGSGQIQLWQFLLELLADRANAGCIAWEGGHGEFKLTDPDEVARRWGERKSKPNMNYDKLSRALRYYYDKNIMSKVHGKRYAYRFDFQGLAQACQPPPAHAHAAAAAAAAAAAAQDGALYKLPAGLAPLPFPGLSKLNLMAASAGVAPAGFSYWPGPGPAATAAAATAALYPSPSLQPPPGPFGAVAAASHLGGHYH
The method, boiled down: as §1

A further assay has as its target ETV5 (Homo sapiens, UniProt P41161 1-510). The method, boiled down:
as §1

Another assay deals with T8, SPIC (Homo sapiens, UniProt Q8N5J4 1-248).
T8 sequence: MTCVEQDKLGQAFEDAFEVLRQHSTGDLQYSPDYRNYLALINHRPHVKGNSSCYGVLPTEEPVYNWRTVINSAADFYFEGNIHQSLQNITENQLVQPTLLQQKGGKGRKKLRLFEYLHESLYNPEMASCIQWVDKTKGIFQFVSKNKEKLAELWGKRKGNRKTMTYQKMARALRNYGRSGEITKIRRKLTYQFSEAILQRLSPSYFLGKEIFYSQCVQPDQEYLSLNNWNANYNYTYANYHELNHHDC
In short, it runs like this: as §1

The target in another assay is ELF4 (Homo sapiens, UniProt Q99607 1-663). The method, boiled down: as §1
Chain of ELF4 (Q99607 whole entry): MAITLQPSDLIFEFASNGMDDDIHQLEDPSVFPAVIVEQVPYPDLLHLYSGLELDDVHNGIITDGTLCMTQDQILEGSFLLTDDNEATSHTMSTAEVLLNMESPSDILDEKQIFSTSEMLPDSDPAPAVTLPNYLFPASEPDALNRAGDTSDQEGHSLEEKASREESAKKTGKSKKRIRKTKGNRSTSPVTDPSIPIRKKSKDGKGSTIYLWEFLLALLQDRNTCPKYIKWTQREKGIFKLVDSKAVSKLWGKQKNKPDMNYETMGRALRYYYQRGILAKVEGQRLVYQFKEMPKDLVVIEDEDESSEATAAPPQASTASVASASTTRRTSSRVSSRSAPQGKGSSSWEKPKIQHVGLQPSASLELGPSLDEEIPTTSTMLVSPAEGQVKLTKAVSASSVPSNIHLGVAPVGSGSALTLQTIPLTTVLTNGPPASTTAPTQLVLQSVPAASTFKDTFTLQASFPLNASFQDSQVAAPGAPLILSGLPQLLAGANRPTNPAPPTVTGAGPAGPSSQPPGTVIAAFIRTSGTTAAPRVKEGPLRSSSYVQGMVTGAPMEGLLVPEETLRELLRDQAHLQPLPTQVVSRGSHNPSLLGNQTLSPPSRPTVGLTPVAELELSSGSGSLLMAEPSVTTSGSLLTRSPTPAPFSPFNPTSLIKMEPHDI
Another assay deals with T9, ELK4 (Homo sapiens, UniProt P28324-2 1-405).
T9 sequence: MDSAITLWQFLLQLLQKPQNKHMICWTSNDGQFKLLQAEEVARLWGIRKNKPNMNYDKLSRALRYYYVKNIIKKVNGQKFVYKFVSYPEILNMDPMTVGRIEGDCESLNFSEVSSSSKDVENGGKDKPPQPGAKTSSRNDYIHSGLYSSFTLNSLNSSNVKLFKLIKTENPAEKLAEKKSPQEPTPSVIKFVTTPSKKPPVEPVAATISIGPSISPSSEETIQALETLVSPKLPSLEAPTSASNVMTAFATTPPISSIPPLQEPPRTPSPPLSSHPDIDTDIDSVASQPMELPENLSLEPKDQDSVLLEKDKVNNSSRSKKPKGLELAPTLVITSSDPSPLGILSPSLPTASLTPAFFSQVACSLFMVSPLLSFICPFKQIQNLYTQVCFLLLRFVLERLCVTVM
In short, it runs like this:
as §1

The target of a further assay is T10, ETV2 (Homo sapiens, UniProt O00321 1-342).
T10 sequence: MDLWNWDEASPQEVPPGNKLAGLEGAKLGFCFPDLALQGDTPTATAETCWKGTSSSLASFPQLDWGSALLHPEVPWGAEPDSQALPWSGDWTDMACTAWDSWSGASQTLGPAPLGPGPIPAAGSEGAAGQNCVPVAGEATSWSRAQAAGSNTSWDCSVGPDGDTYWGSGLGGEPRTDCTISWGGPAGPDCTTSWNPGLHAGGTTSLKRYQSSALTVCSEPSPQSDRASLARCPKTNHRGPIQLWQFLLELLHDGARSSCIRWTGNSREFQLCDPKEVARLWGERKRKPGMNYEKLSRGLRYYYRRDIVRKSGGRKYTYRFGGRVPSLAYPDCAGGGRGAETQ
The method, boiled down:
as §1

The target of the next assay is T11, ELF3 (Homo sapiens, UniProt P78545 1-371).
T11 sequence: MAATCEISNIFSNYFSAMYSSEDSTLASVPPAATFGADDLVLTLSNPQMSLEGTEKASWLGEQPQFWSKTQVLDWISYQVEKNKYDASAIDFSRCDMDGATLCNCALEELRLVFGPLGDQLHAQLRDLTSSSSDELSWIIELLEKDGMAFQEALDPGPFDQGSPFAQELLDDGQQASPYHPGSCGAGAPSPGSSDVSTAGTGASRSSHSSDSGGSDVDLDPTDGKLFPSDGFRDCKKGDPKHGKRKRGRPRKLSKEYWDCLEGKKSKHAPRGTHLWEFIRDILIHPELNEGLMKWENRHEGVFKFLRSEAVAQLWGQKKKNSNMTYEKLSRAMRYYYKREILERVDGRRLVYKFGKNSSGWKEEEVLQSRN
The method, boiled down: as §1

For the next assay, the target named is CRX (Homo sapiens, UniProt O43186 1-299). In short, it runs like this: as §1
Chain of CRX (O43186 whole entry): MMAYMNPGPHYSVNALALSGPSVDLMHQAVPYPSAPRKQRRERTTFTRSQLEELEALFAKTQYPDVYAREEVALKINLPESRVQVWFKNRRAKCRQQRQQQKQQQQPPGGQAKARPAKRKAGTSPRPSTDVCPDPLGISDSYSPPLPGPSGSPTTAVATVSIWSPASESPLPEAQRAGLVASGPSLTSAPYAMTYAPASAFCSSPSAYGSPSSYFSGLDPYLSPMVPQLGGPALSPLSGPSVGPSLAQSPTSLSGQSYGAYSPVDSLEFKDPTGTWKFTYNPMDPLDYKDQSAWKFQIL

Chain of ETV5 (P41161 whole entry): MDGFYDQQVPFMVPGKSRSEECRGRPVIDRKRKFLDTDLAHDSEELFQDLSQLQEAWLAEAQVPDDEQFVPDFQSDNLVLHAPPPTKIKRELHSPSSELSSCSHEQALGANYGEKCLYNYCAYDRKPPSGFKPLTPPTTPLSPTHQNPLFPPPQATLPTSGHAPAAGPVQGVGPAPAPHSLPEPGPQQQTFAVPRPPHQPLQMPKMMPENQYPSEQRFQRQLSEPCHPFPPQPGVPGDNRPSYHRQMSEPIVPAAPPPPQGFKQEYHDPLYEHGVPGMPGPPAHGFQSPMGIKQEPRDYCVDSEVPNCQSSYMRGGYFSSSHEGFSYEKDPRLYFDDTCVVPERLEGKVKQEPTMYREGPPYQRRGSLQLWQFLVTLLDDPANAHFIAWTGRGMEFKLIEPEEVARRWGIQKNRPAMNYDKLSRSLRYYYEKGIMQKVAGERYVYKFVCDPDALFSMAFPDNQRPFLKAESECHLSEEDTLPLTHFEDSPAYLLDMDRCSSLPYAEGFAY
Chain of SPIB (Q01892 whole entry): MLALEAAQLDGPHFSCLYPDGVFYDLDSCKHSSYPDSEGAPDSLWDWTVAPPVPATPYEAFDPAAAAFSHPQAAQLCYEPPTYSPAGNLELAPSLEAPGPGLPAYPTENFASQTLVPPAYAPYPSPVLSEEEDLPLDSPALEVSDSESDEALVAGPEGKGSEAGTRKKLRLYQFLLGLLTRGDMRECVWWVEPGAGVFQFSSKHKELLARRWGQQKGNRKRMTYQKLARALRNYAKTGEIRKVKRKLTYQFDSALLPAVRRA

Consider ACCGCT, for which the binding signal is 1.09 fold enrichment (6-mer frequency, TF over GST control) with FLI1; 1.12 fold enrichment (6-mer frequency, TF over GST control) in the assay with ELK1; 1.14 fold enrichment (6-mer frequency, TF over GST control) with GABPA; 1.1 fold enrichment (6-mer frequency, TF over GST control) with ERG; 1.07 fold enrichment (6-mer frequency, TF over GST control) with ELF1; 1.09 fold enrichment (6-mer frequency, TF over GST control) with EHF. Further, the binding signal with SPI1 was 1.03 fold enrichment (6-mer frequency, TF over GST control); in the assay with SPIB, 1.15 fold enrichment (6-mer frequency, TF over GST control); with ELK3, 1.05 fold enrichment (6-mer frequency, TF over GST control); in the assay with FEV, 1.17 fold enrichment (6-mer frequency, TF over GST control); in the assay with ETV5, 1.1 fold enrichment (6-mer frequency, TF over GST control); with SPIC, 1.13 fold enrichment (6-mer frequency, TF over GST control). The binding signal with ELF4 is 1.14 fold enrichment (6-mer frequency, TF over GST control); with ELK4, 1.18 fold enrichment (6-mer frequency, TF over GST control); in the assay with ETV2, 1.07 fold enrichment (6-mer frequency, TF over GST control); with ELF3, 1.19 fold enrichment (6-mer frequency, TF over GST control); in the assay with CRX, 1.01 fold enrichment (6-mer frequency, TF over GST control).
